Here are results for 40 compounds from PubChem BioAssay (NCATS).

SMILES strings stand for the structures. Values joined by “and” are separate entries in the source; they are usually repeats but may differ in a detail not shown here. Equal entries are not always repeated. Records with an inconclusive call do not appear. A number with no mark means an inactive call. Active and inactive are the calls of the source. Calls follow the shape of the dose curve; as a rule, active = well fitted curve in the direction sought with a large enough effect; inconclusive = small, poorly fitted or top-dose-only effect, or another doubt; inactive = no such curve, though single readings can be large; an effect the other way counts as inactive or inconclusive.
% is scaled to controls: 0 for no effect and ±100 for the full control effect; potency is read from the fitted curve at half-maximal effect.
Also: nearly all actives have a fitted effect of over 70% in size.

A short description of the first assay: Primary qHTS for inhibitors of nuclear receptor binding SET domain protein 2 (NSD2) in an isogenic RCH-ACV NSD2 p.E1099K mutant (9B) (AID 1645876). Conditions: RCH-ACV NSD2 E1099K (9B) viability, CellTiter-Glo, 72 h; series mostly up to 44.9 µM; activity change, negative = viability loss: at the top concentration.
Consider `Cn1cc(-c2ccc(S(=O)(=O)n3ccc(/C=C/C(=O)Nc4ccccc4N)c3)cc2)cn1`, for which the Potency is 649 nM (active) and 934 nM (active).

On to `C=CC(=O)Nc1cccc(Nc2nc(Nc3ccc(NC4CN(CCF)C4)cc3OC)ncc2C(F)(F)F)c1`, for which the Potency was 4.59 µM (active) and 5.9 µM (active).

On to `C[C@@H](NC(=O)c1ccc(C#Cc2cccc(F)c2)cn1)C(C)(C)O`, for which the “activity change, negative = viability loss” value is -21.9%.

With `COCC(=O)NC/C=C/c1ccc2ncnc(Nc3ccc(Oc4ccc(C)nc4)c(C)c3)c2c1`, the Potency was 20.5 µM (active).

In the case of `N#Cc1cnc2c(Cl)cc(NCc3cn(CCN4CCCCCC4)nn3)cc2c1Nc1ccc(F)c(Cl)c1`, the Potency is 20.5 µM (active).

As for `COc1cc2c(cc1-c1c(C)noc1C)ncc1[nH]c(=O)n(C(C)c3ccccn3)c12` (stereo not drawn), the Potency is 0.325 µM (active).

With `COc1ccccc1OCCNCC(O)CCOc1cccc2[nH]c3ccccc3c12` (stereo not drawn), the Potency is 18.3 µM (active).

In the case of `COc1cc2c(cc1OCCCN1CCCC1)N=C(N)C21CCC1`, the “activity change, negative = viability loss” value is -13.1%.

Take `CN1CCN(Cc2ccc(NC(=O)Cc3ccc(Oc4cc(NC(=O)C5CC5)ncn4)cc3)cc2C(F)(F)F)CC1`: the Potency was 0.649 µM (active).

For the compound `Fc1ccc(-n2cc(CCCCN3CCC4(CC3)OCc3ccccc34)c3ccccc32)cc1`, the Potency is 7.28 µM (active).

`O=C(NCCN1CCN(c2cccc3c2OCCO3)CC1)c1ccc(F)cc1`: the “activity change, negative = viability loss” value was -23%.

Turning to `COC(=O)c1ccc(N2CCN(C)CC2)c(NC(=O)c2cccc(OC)c2)c1`, the “activity change, negative = viability loss” value is -11.7%.

Turning to `CNC1CN(c2ccc3c(=O)c(C(=O)O)cn(-c4nccs4)c3n2)CC1OC` (stereo not drawn), the Potency was 0.0836 µM (active).

On to `O=C(NCCCCN1CCN(c2cccc(Cl)c2Cl)CC1)c1cc2ccccc2s1`, for which the Potency was 20.5 µM (active).

As to `Cc1[nH]c(/C=C2\C(=O)Nc3ccc(F)cc32)c(C)c1C(=O)NCCN1CCCC1`, the Potency was 16.3 µM (active) and 7.23 µM (active).

As for `C[C@H](Oc1cc(-n2cnc3ccc(CN4CCN(C)CC4)cc32)sc1C(N)=O)c1ccccc1C(F)(F)F`, the Potency is 1.15 µM (active).

Regarding `Cc1noc(C)c1-c1cc(O)cc(C(O)c2ccccc2)c1` (stereo not drawn), the Potency is 0.916 µM (active).

On to `O=C(NCCO)c1cccc(-c2cc(Nc3ccc(OC(F)(F)F)cc3)ncn2)c1`, for which the Potency is 18.3 µM (active).

Take `CCOC(=O)C1(CCOc2ccccc2)CCN(Cc2ccc(O)c(Cl)c2)CC1`: the Potency is 23 µM (active).

`CCCCNc1ncc(C(=O)NCc2ccc(-n3ccnc3)cc2)c(NC2CCC(O)CC2)n1` (stereo not drawn): the Potency was 5.78 µM (active).

On to `COC(=O)N1CCC(n2ncc3c(N4CCOCC4)nc(-c4ccc(NC(=O)NC5CC5)cc4)nc32)CC1`, for which the Potency is 0.0817 µM (active).

Take `C[C@@H](Nc1ncnc2[nH]c(-c3ccc(O)cc3)cc12)c1ccccc1`: the Potency was 5.78 µM (active) and 11.8 µM (active).

Consider `COc1cc(/C=N\NC(=O)c2ccc3c(c2)OCO3)ccc1OCc1ccccc1`, for which the “activity change, negative = viability loss” value is -17.1%.

Another assay in a line: Primary qHTS for inhibitors of nuclear receptor binding SET domain protein 2 (NSD2) in an RCH-ACV wild type WT cells (2C) (AID 1645877). The conditions noted are these: RCH-ACV (leukaemia line) NSD2 WT (2C) viability, CellTiter-Glo, 72 h; series mostly up to 44.9 µM; activity change, negative = cell killing: at the top concentration.
Regarding `Cn1cc(-c2ccc(S(=O)(=O)n3ccc(/C=C/C(=O)Nc4ccccc4N)c3)cc2)cn1`, the Potency is 649 nM (active) and 833 nM (active).

Consider `C=CC(=O)Nc1cccc(Nc2nc(Nc3ccc(NC4CN(CCF)C4)cc3OC)ncc2C(F)(F)F)c1`, for which the Potency was 4.09 µM (active) and 6.61 µM (active).

For `C[C@@H](NC(=O)c1ccc(C#Cc2cccc(F)c2)cn1)C(C)(C)O`, the “activity change, negative = cell killing” value is -21.5%.

On to `CCCCNc1ncc2c(-c3ccc(S(=O)(=O)N4CCOCC4)cc3)nn(C3CCC(O)CC3)c2n1` (stereo not drawn), for which the Potency is 1.03 µM (active).

As to `COCC(=O)NC/C=C/c1ccc2ncnc(Nc3ccc(Oc4ccc(C)nc4)c(C)c3)c2c1`, the Potency was 16.3 µM (active).

Take `N#Cc1cnc2c(Cl)cc(NCc3cn(CCN4CCCCCC4)nn3)cc2c1Nc1ccc(F)c(Cl)c1`: the Potency is 11.5 µM (active).

As to `COc1cc2c(cc1-c1c(C)noc1C)ncc1[nH]c(=O)n(C(C)c3ccccn3)c12` (stereo not drawn), the Potency was 0.325 µM (active).

Turning to `COc1ccccc1OCCNCC(O)CCOc1cccc2[nH]c3ccccc3c12` (stereo not drawn), the Potency is 14.5 µM (active).

Take `COc1cc2c(cc1OCCCN1CCCC1)N=C(N)C21CCC1`: the “activity change, negative = cell killing” value was -20.9%.

For the compound `CC[C@@H](Nc1c(Nc2cccc(C(=O)N(C)C)c2O)c(=O)c1=O)c1cc(C(C)C)co1`, the Potency is 16.3 µM (active).

`O=C(NCCCc1ccccc1)C1CCC(CNS(=O)(=O)c2cccc3nsnc23)CC1` (stereo not drawn): the Potency is 11.5 µM (active).

As for `O=S1(=O)CCN(Cc2cc(NCC3CCOCC3)c3[nH]c(-c4ccccc4)cc3c2)CC1`, the Potency is 10.3 µM (active).

For the compound `CCOC(=O)N1CCC(CN(Cc2ccc(Cl)cc2)Cc2ccc([N+](=O)[O-])s2)C1` (stereo not drawn), the Potency was 20.5 µM (active).

Consider `CN1CCN(Cc2ccc(NC(=O)Cc3ccc(Oc4cc(NC(=O)C5CC5)ncn4)cc3)cc2C(F)(F)F)CC1`, for which the Potency was 0.817 µM (active).

For the compound `CCCNCCc1ccc(NS(=O)(=O)c2ccc(OC(F)(F)F)cc2)cc1`, the Potency is 14.5 µM (active).

Regarding `CC(F)(F)CN1CCOc2c(nn(-c3ccccc3Cl)c2-c2ccc(Cl)cc2)C1=O`, the Potency was 18.3 µM (active).

For the compound `Fc1ccc(-n2cc(CCCCN3CCC4(CC3)OCc3ccccc34)c3ccccc32)cc1`, the Potency is 6.49 µM (active).

As for `Cc1cccc(CC(=O)N2CCc3c2ccc(-c2cn(C)c4ncnc(N)c24)c3F)n1`, the Potency is 16.4 µM (active).

For the compound `O=C(NCCN1CCN(c2cccc3c2OCCO3)CC1)c1ccc(F)cc1`, the “activity change, negative = cell killing” value is -17.7%.

`CC(C)c1ccc(NC(=O)c2cccs2)c(-c2nc3ccccc3[nH]c2=O)c1`: the Potency is 16.3 µM (active).

Consider `COC(=O)c1ccc(N2CCN(C)CC2)c(NC(=O)c2cccc(OC)c2)c1`, for which the “activity change, negative = cell killing” value was -16.8%.

Consider `Cc1c(C(=O)NCc2cccnc2)nn(-c2ccc(Cl)cc2Cl)c1-c1ccc(Cl)cc1`, for which the Potency is 20.5 µM (active).

In the case of `C[C@@H]1CCCN1CCc1cc2cc(-c3ccc(C#N)cc3)ccc2o1`, the Potency is 20.5 µM (active).

As for `CNC1CN(c2ccc3c(=O)c(C(=O)O)cn(-c4nccs4)c3n2)CC1OC` (stereo not drawn), the Potency was 0.0297 µM (active).

As to `O=C(NCCCCN1CCN(c2cccc(Cl)c2Cl)CC1)c1cc2ccccc2s1`, the Potency is 23 µM (active).

With `Cc1[nH]c(/C=C2\C(=O)Nc3ccc(F)cc32)c(C)c1C(=O)NCCN1CCCC1`, the Potency is 11.5 µM (active) and 7.23 µM (active).

Turning to `Cc1cc(C)cc(-c2cnc3cc(Cl)c(-c4cccc(O)c4)cc3c2OCCCN)c1`, the Potency is 16.3 µM (active).

As to `C[C@H](Oc1cc(-n2cnc3ccc(CN4CCN(C)CC4)cc32)sc1C(N)=O)c1ccccc1C(F)(F)F`, the Potency is 1.29 µM (active).

Consider `Cc1cc(C)nc(SCC(=O)Nc2ncc(Cc3cccc4ccccc34)s2)n1`, for which the “activity change, negative = cell killing” value was -24.2%.

Turning to `Cc1cc(C)c(-n2cc(C)c3c(Cl)nc(C)nc32)c(C)c1`, the “activity change, negative = cell killing” value is -24.3%.

On to `O=C(NCCN1CCC(n2c(=O)[nH]c3ccccc32)CC1)c1ccc2ccccc2c1`, for which the Potency was 16.3 µM (active).

For `Cc1noc(C)c1-c1cc(O)cc(C(O)c2ccccc2)c1` (stereo not drawn), the Potency was 1.03 µM (active).

On to `O=C(NCCO)c1cccc(-c2cc(Nc3ccc(OC(F)(F)F)cc3)ncn2)c1`, for which the Potency was 18.3 µM (active).

As for `CCOC(=O)C1(CCOc2ccccc2)CCN(Cc2ccc(O)c(Cl)c2)CC1`, the Potency was 23 µM (active).

Turning to `CCCCNc1ncc(C(=O)NCc2ccc(-n3ccnc3)cc2)c(NC2CCC(O)CC2)n1` (stereo not drawn), the Potency was 4.59 µM (active).

Turning to `COC(=O)N1CCC(n2ncc3c(N4CCOCC4)nc(-c4ccc(NC(=O)NC5CC5)cc4)nc32)CC1`, the Potency was 0.115 µM (active).

As to `C[C@@H](Nc1ncnc2[nH]c(-c3ccc(O)cc3)cc12)c1ccccc1`, the Potency was 5.78 µM (active) and 10.5 µM (active).

On to `C=CC(=O)N1CCN(C(=O)CNc2cc(-c3ccccc3Cl)c(Cl)cc2OC)CC1`, for which the Potency was 16.3 µM (active).

`O=C(NCC1(c2nc(-c3ccccc3)cs2)CCOCC1)c1cccc(-c2noc(C(F)(F)F)n2)c1`: the Potency is 25.8 µM (active).

As to `COc1cc(/C=N\NC(=O)c2ccc3c(c2)OCO3)ccc1OCc1ccccc1`, the “activity change, negative = cell killing” value was -21.5%.
